The text below walks through data of PubChem BioAssay (Tox21).

Each structure is given as a SMILES string. Records with an inconclusive call do not appear. A number with no mark means an inactive call. Activity calls are given as the source filed them. Calls come from the whole dose curve; as a rule, active = well fitted cell-killing curve with a large enough effect in the repeat runs; inconclusive = weak or mixed curves, or effect the other way; inactive = flat fitted curve, though single readings scatter.
% is set by controls: 0 for no effect and ±100 for the full control effect.

A short description of this assay: qHTS assay to identify small molecule antagonists of the androgen receptor (AR) signaling pathway using the MDA cell line in the presence of 0.5 nM R1881 - cell viability counter screen (AID 1259242). Note: nearly all actives have a fitted effect of over 45% in size. The note with it: MDA-kb2 viability, CellTiter-Fluor protease fluorescence, 16 h; series mostly up to 92.4 µM. From the text:
U.S. Tox21 Program National Center for Advancing Translational Sciences [NCATS] NIH Chemical Genomics Center [NCGC] U.S. Environmental Protection Agency [EPA] National Institutes of Environmental Health Sciences [NIEHS] National Toxicology Program [NTP] U.S. Food and Drug Administration [FDA] Tox21 Assay Overview: Androgen receptor (AR) is an important member of the nuclear receptor family. Its signaling plays a critical role in AR-dependent prostate cancer and other androgen related diseases. Considerable attention has been given in the past decades to develop methods to study and screen for the environmental chemicals that have the potential to interfere with metabolic homeostasis, reproduction, developmental and behavioral functions. Therefore AR binding assay for screening androgen antagonists can be used to identify potential endocrine disruptors. MDA-kb2 cells (from ATCC, deposited by Wilson et al.) were used to screen for AR inhibitors against Tox21 compound libraries. These cells are human breast carcinoma cells that were stably transfected with a luciferase reporter gene under control of the MMTV promoter that contains response elements for both androgen receptor (AR) and glucocorticoid receptor (GR). The current screening for identification of AR inhibitors against Tox21 libraries used lower concentration of (0.5 nM) R1881 as a stimulator. The cytotoxicity of the Tox21 compound libraries against MDA-kb2 cell line was tested by measuring live-cell protease activity using CellTiter-Fluor assay in the same wells.
Tox21 Assay Protocol Summary: MDA-kb2 cells (cells cultured without CO2) were dispensed at 3,000 cells/well in 4 uL of culture medium into white wall/solid-bottom 1536-well plates (Corning Life Sciences, Corning, NY) using a Multidrop Combi (ThermoFisher Scientific, Waltham, MA) dispenser. After the assay plates were incubated at a 37C and 0% CO2 for 5 hr, 23 nL of compounds dissolved in DMSO, positive controls or DMSO only was transferred to the assay plate by a Pintool station (Kalypsys, San Diego, CA). The transfer of compounds was followed by the addition of 1 uL of 0.5 nM (final concentration) agonist (R1881)/culture medium using a Flying Reagent Dispenser (FRD, Aurora Discovery, San Diego, CA). The plates were incubated at 37C and 0% CO2 for 16 hr. For cytotoxicity assay, 1 uL of CellTiter-Fluor reagent (Promega Corporation, Madison, WI) was added to each well using the FRD and after 30 min incubation at 37C and 0% CO2, The fluorescence intensity was measured using ViewLux plate reader (PerkinElmer, Shelton, CT).
For orientation: Quantitative high-throughput screening tests each substance at several concentrations.
As to `CC(C)(C)NC[C@H](O)COc1cccc2c1CCCC2=O`, the outcome was inactive.

With `CN(C)CCCO[C@@H]1[C@H]2OC(C)(C)O[C@H]2O[C@@H]1C(O)CO` (stereo not given in full), the outcome was inactive.

With `CCCCCC/C=C/C(=O)OC`, the result was inactive.

On to `CC(C)=CCC/C(C)=C/COC=O`, for which the result was inactive.

With `Cc1ccnc(N)c1`, the outcome was inactive.

Consider `OC1OCCOC1O` (stereo not given), for which the outcome was inactive.

As to `CCOC(=O)CC1(C)OCC(C)O1` (stereo not given), the outcome was inactive.

On to `CCCC(=O)OC/C=C(\C)CCC=C(C)C`, for which the outcome was inactive.

On to `CC(CO)(CO)CO`, for which the outcome was inactive.

With `CC(=O)Nc1ccc(OC(=O)c2ccccc2OC(C)=O)cc1`, the result was inactive.

With `CC(C)C1OCCN1CCOC(=O)NCCCCCCNC(=O)OCCN1CCOC1C(C)C` (stereo not given), the result was inactive.

On to `CC(=O)OCC(=O)Nc1cc(C#N)cc(NC(=O)COC(C)=O)c1Cl`, for which the outcome was inactive.

Consider `N[C@@H](CSCCCO)C(=O)O`, for which the viability change, negative = cytotoxic was 2.53% [at 19 µM].

Consider `N#Cc1cscn1`, for which the outcome was inactive.

For `CCCCCc1cccc(=O)o1`, the outcome was inactive.

Consider `C=CCCCC`, for which the outcome was inactive.

For the molecule `[O-][n+]1cccc(/C(Cl)=N/OC[C@@H](O)CN2CCCCC2)c1`, the outcome was inactive.

For the molecule `COc1nc(N)nc2nc[nH]c12`, the result was inactive.

On to `C=C(C)[C@@H]1CC=C(C)CC1`, for which the outcome was inactive.

Turning to `COc1c2occc2c(OC)c2c(=O)cc(C)oc12`, the result was inactive.

`C#CCN[C@@H]1CCc2ccccc21`: the outcome was inactive.

On to `C=C(C)c1cccc(C(C)(C)N=C=O)c1`, for which the result was inactive.

With `CC(C)CO`, the outcome was inactive.

Turning to `C=CC(=O)CCCCC`, the outcome was inactive.

For the molecule `OCC(O)CN1CCN(c2ccccc2)CC1` (stereo not given), the outcome was inactive.

Consider `NCc1ccc(S(N)(=O)=O)cc1`, for which the result was inactive.

With `CCOCCOCC`, the outcome was inactive.

As to `Cc1ccc2c(c1)C(=O)c1ccccc1C2=O`, the result was inactive.

Take `Cn1nnc2c(C(N)=O)ncn2c1=O`: the outcome was inactive.

Consider `CC(C)NCC(O)c1ccc2ccccc2c1` (stereo not given), for which the result was inactive.

On to `CC1(C)O[C@H]2CC(=O)OC[C@]23[C@H]2CC[C@@]4(C)[C@H](c5ccoc5)OC(=O)[C@H]5O[C@]54[C@]2(C)C(=O)C[C@@H]13`, for which the result was inactive.

Consider `CCCCSCCCC`, for which the outcome was inactive.

On to `COC(=O)/C=C\C(=O)O`, for which the result was inactive.

Turning to `c1ccc(-c2nn[nH]n2)cc1`, the outcome was inactive.

Regarding `OCC1(CO)COCOC1`, the outcome was inactive.

Turning to `C=Cc1ccc(C(C)(C)C)cc1`, the result was inactive.

As to `O=[N+]([O-])c1c(Cl)cc(Cl)cc1Cl`, the result was inactive.

For the molecule `O=Cc1cc2ccccc2o1`, the outcome was inactive.

On to `CC(C)Cn1cnc2c1c(=O)n(C)c(=O)n2C`, for which the result was inactive.

Consider `CCC(C(=O)OCCN1CCOC(c2ccccc2)C1C)c1ccccc1` (stereo not given), for which the outcome was inactive.
